RE007 growth inh – less growth of the S. pombe RE007 Vpr strain; Potency, µM (top dose mostly 92.2 µM), without a hit: at the top dose activity change, negative = less growth, actives largely listed as inhibitors; hit rate 0.21% among 360,000; S. pombe RE007 Vpr strain, BacTiter-Glo ATP luminescence, 24 h; AID 651644; active = well fitted falling curve with a large enough effect; inconclusive = small, poorly fitted or top-dose-only effect; inactive = no such curve, though single readings can be large or run the other way; also: potency is read from the fitted curve at half-maximal effect; % is scaled to controls: 0 for no effect and ±100 for the full control effect; nearly all actives have a fitted effect of over 50% in size
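Fission yeast strain RE007, carrying one chromosomally integrated HIV-1 vpr copy, was seeded at OD 0.01 in PMG+AL medium with 23 nL pinned compound. After 24 h at 30 °C and 99% humidity, viability was read by BacTiter-Glo luminescence.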
Sm TGR inh – S. mansoni TGR enzyme inhibition; AID 485364; hit rate 3% among 360,000; purified TGR, DTNB reduction, TNB absorbance 405 nm; Potency, µM (doses to about 114 µM), inactives show at the top dose activity change, negative = inhibition, hits mostly inhibitors; Q962Y6; also: potency is read from the fitted curve at half-maximal effect; % is scaled to controls: 0 for no effect and ±100 for the full control effect; nearly all actives have a fitted effect of over 60% in size
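Kinetic colorimetric format: TGR-catalysed, NADPH-driven DTNB reduction monitored via TNB absorbance. Enzyme dispensed at 20 nM; compound exposure 15 min at room temperature before reaction start.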
TbPYK inhibitor – T. brucei pyruvate kinase inhibition; Potency, µM (highest dose often 76.8 µM), without a hit: at the top dose activity, negative = inhibition, most hits filed as inhibitors; AID 624173; hit rate 0.12% among 410,000; TbPYK enzyme, Kinase-Glo Plus ATP luminescence, 45 min; also: potency is read from the fitted curve at half-maximal effect; % is scaled to controls: 0 for no effect and ±100 for the full control effect; nearly all actives have a fitted effect of over 50% in size
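TbPYK + substrate in 50 mM TEA pH 7.2, 100 mM KCl, 10 mM MgCl2, 0.05% BSA, 0.01% Tween-20; cpd pinned; ADP 130 uM final; 45 min RT; Kinase-Glo Plus 10 min; luminescence endpoint.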
LmPK inhibitor – inhibitors of Leishmania mexicana pyruvate kinase; purified LmPK, Kinase-Glo ATP luminescence, 1 h; AID 1721; Potency, µM (highest dose often 57.5 µM), for the others: at the top dose activity change, negative = inhibition, most hits filed as inhibitors; hit rate 0.37% among 290,000; Q27686; also: potency is read from the fitted curve at half-maximal effect; % is scaled to controls: 0 for no effect and ±100 for the full control effect
Target sequence (Q27686 whole entry, looked up): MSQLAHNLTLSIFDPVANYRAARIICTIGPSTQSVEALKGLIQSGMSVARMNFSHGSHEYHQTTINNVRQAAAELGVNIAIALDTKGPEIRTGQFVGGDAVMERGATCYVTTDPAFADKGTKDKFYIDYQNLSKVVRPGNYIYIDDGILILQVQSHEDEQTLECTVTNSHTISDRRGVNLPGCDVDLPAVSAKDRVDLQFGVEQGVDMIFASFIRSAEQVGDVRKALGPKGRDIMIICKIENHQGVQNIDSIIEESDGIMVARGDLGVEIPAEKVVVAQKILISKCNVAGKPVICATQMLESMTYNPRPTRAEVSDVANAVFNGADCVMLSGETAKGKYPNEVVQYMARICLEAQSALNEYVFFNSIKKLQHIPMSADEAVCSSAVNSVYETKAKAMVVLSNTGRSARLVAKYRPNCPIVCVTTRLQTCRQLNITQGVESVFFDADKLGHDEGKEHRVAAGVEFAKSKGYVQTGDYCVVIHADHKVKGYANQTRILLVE
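Screened at intermediate enzyme activity to detect both inhibitors and activators: LmPK at 0.1 nM, with a 0.5 nM enzyme column as activation reference. PEP 0.5 mM, ADP 0.1 mM; ATP detected by luminescence after 1 h.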
Giardia FBPA inh-1 – Giardia lamblia aldolase inhibition; purified Giardia FBPA; Potency, µM (doses to about 59.6 µM), without a hit: top-dose activity, negative = inhibition, most hits filed as inhibitors; hit rate 0.71% among 290,000; AID 2451; also: potency is read from the fitted curve at half-maximal effect; % is scaled to controls: 0 for no effect and ±100 for the full control effect; nearly all actives have a fitted effect of over 55% in size
Target sequence (A8B2U2 whole entry, looked up): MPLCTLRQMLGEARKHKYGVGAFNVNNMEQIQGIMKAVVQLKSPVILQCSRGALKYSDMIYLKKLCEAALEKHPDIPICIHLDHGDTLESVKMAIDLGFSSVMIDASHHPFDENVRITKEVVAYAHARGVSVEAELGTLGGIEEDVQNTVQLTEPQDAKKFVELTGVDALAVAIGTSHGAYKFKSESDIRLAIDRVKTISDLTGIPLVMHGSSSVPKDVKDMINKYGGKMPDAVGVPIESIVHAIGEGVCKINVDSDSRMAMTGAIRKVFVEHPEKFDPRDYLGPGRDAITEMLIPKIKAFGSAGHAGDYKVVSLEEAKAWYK
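40 nM FBPA preincubated 10 min at RT with compound (up to 57.5 uM final), then substrate plus GAPDH/TPI/NAD/arsenate coupling and diaphorase/resazurin added. Fluorescence read after 20 min at RT, 525/598 nm.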
LmPK confirm – Confirms inhibition of Leishmania mexicana pyruvate kinase. shares compounds with LmPK inhibitor. Potency, µM (series often up to 57.5 µM), without a hit: at the top dose activity change, negative = inhibition, actives largely listed as inhibitors. hit rate 40% among 150. purified LmPK, Kinase-Glo ATP luminescence, 1 h;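 active = compounds giving a full or partial concentration-response curve, as inhibitors or activators; inconclusive = weak, top-dose-only or unclear curve responses; inactive = no response at any tested dose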
Giardia growth – blocks growth of Giardia lamblia trophozoites; hit rate 5% among 1,500; shares compounds with Giardia FBPA inh-1; Giardia lamblia trophozoite growth inhibition; Potency, µM (top dose mostly 57.5 µM), for inactives: at the top dose activity change, negative = inhibition, actives largely listed as inhibitors; AID 2785;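 also: potency is read from the fitted curve at half-maximal effect; trophozoites exposed to compound for 48 h at 37 °C; % is scaled to controls: 0 for no effect and ±100 for the full control effect; nearly all actives have a fitted effect of over 70% in size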
Mammalian tox – counter-screen for Giardia aldolase inhibitors: mammalian cell toxicity; shares compounds with Giardia FBPA inh-1; mammalian cell viability counter-screen, qHTS; Potency, µM (top dose mostly 57.5 µM), inactives show at the highest dose viability change, negative = toxicity, usual class: inhibitors; hit rate 4% among 1,500;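 also: Chinese hamster ovary cells used as mammalian cytotoxicity surrogate; viability measured as cellular ATP by luminescence; potency is read from the fitted curve at half-maximal effect; compound exposure lasted 48 h before reading; % is scaled to controls: 0 for no effect and ±100 for the full control effect; nearly all actives have a fitted effect of over 60% in size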
Giardia FBPA inh-2 – confirmation of Giardia fructose-bisphosphate aldolase inhibitors. shares compounds with Giardia FBPA inh-1. purified Giardia aldolase enzyme activity, qHTS. Potency, µM (highest dose often 57.5 µM), inactives show at the top dose activity change, negative = inhibition, usual class: inhibitors. hit rate 5% among 1,500. AID 2787; also: potency is read from the fitted curve at half-maximal effect; % is scaled to controls: 0 for no effect and ±100 for the full control effect; nearly all actives have a fitted effect of over 45% in size
Rabbit FBPA inh – blocks rabbit muscle aldolase in Giardia aldolase selectivity test; Rabbit muscle FBPA enzyme inhibition, selectivity counter-screen; shares compounds with Giardia FBPA inh-1; hit rate 4% among 1,500; Potency, µM (titrated, usually from 57.5 µM), for inactives: top-dose activity, negative = inhibition, actives largely listed as inhibitors; also: potency is read from the fitted curve at half-maximal effect; % is scaled to controls: 0 for no effect and ±100 for the full control effect; nearly all actives have a fitted effect of over 60% in size
GAPDH coupling – counter-screen for Giardia aldolase inhibitors: GAPDH coupling enzyme; shares compounds with Giardia FBPA inh-1; GAPDH coupling enzyme counterscreen, biochemical, qHTS; Potency, µM (doses to about 57.5 µM), for the others: at the top dose activity change, negative = inhibition, hits mostly inhibitors; hit rate 6% among 1,500; AID 2795; also: potency is read from the fitted curve at half-maximal effect; % is scaled to controls: 0 for no effect and ±100 for the full control effect; nearly all actives have a fitted effect of over 55% in size
* = called active by the depositor; ? = inconclusive; nt = not tested or not shown; ! = repeats disagree; [ ] = remark or other dose. Hits are enriched below; roughly 3.3% of the tested compounds scored in any of these assays. Unless noted, calls follow the shape of the dose curve; as a rule, active = well fitted curve in the direction sought with a large enough effect; inconclusive = small, poorly fitted or top-dose-only effect, or another doubt; inactive = no such curve, though single readings can be large; an effect the other way counts as inactive or inconclusive.

SMILES	RE007 growth inh	Sm TGR inh	TbPYK inhibitor	LmPK inhibitor	Giardia FBPA inh-1	Giardia growth	Mammalian tox	Giardia FBPA inh-2	Rabbit FBPA inh	GAPDH coupling	others
O=C(N/N=C/c1ccccn1)c1ccncc1	nt	4%	3%	-1%	-6%	nt	nt	nt	nt	nt
N#Cc1c(N)sc(=S)c2c1CCN(Cc1ccccc1)C2	nt	?	nt	1%	1.3µM*	15%[38.3 µM]	-8%	32µM*	?	32µM*
Cc1c(Cl)cccc1NC(=O)CNC(=O)c1ccc2c(c1)OCCO2	-26%	nt	4%	nt	nt	nt	nt	nt	nt	nt
NC(=O)c1c(NC(=O)Cc2ccccc2)sc2c1CCN(Cc1ccccc1)C2	9%	2%	-1%	4%	13µM*	?	-9%	-3%	1%	-24%
COc1ccc(CCNC(=O)c2ccc(CNS(=O)(=O)c3cccc(Cl)c3)cc2)cc1OC	30%	-2%	1%	2%	-1%	nt	nt	nt	nt	nt
COc1ccc(/C(N)=N/OC(=O)c2cccs2)cc1OC	0%	6%	-1%	-3%	1%	nt	nt	nt	nt	nt
Cc1ccc(S(=O)(=O)N2CCN(Cc3ccccc3C(F)(F)F)CC2)cc1	15%	16%	-11%	-8%	?	nt	nt	nt	nt	nt	LmPK confirm=4%
O=C1C(Cl)=C(NC(=O)c2ccccc2)C(=O)C(Cl)=C1NC(=O)c1ccccc1	3%	?	?	1.1µM*	5.6µM*	-12%	?	0.79µM*	3.5µM*	1.4µM*	LmPK confirm=?
COc1ccc(CCN2C(=O)CC(N3CCOCC3)C2=O)cc1OC (configuration not stated)	-2%	-31%	4%	1%	7%	nt	nt	nt	nt	nt
CCN(c1ccccc1)S(=O)(=O)c1ccc(C(=O)Nc2nnc(CSC)o2)cc1	3%	-5%	-17%	-6%	16µM*	5%[10.4 µM]	-3%	5%	18%	13%
CCN(CC)C(=O)C(Oc1ccc(C)nc1[N+](=O)[O-])c1ccccc1 (configuration not stated)	-15%	12%	4%	-6%	0%	nt	nt	nt	nt	nt
S=c1[nH]nc(C2CCCCC2)n1/N=C/c1ccccc1	1%	1%	?	-16%	19%	nt	nt	nt	nt	nt
COc1ccccc1Cn1c(-c2ccco2)nc2nc3ccccc3nc21	1%	nt	1%	nt	nt	nt	nt	nt	nt	nt
COc1cc2c(cc1OC)CN(S(=O)(=O)c1cccc(F)c1)CC2	1%	9%	0%	0%	3%	nt	nt	nt	nt	nt
Cc1ccc(S(=O)(=O)/N=C2/C=C(Sc3ncn[nH]3)C(=O)c3ccccc32)cc1	?	0.32µM*	7.9µM*	7.1µM*	0.45µM*	7.1µM*	20µM*	2.5µM*	10µM*	3.2µM*	LmPK confirm=4.6µM*
NC(=O)c1ccc(Nc2nc(C(N)COCc3ccccc3)cs2)cc1 (configuration not stated)	-3%[18.4 µM]	nt	0%	nt	nt	nt	nt	nt	nt	nt
CC1=NN(c2nc3ccccc3[nH]2)C(=O)/C1=C/N(C)C	7.9µM*	5%	?	14µM*	16µM*	40µM*	4.5µM*	3%	-1%	-14%	LmPK confirm=7.3µM*
CCOC(=O)C1CCN(C(=O)CCS(=O)(=O)c2ccc3c(c2)CC(C)N3C(=O)CC)CC1 (configuration not stated)	3%	?	0%	7%[11.5 µM]	3%	nt	nt	nt	nt	nt
Cc1ccc(SCC(=O)OCC(=O)N(CC(C)C)c2c(N)n(Cc3ccccc3)c(=O)[nH]c2=O)cc1C	-23%	-2%	4%	nt	nt	nt	nt	nt	nt	nt
C1=CCC(CN2CCN(C3CCCCCC3)CC2)CC1 (configuration not stated)	3%	-8%	26%	-9%	14µM*	-10%	6%	1%	-2%	0%
Cc1cccc(NC(=S)Nn2cnnc2)c1C	-2%	nt	-6%	-2%	7.9µM*	?	5%	7%	3%	17%
CCN(CC)c1ccc(C=Nc2ccccc2)c(O)c1	-22%	-10%	6%	-6%	?	nt	nt	nt	nt	nt
CC1=NN(c2ccccc2)C(=O)/C1=C/N(C)C	?	-11%	13%	-10%	-28%	nt	nt	nt	nt	nt
c1cc2c(cc1-c1csc(NNC3=NCCCCC3)n1)OCCO2	?	2%	-29%	-25%	14µM*	-9%[10.4 µM]	-23%	4%	4%	23%
CCN(CC)c1ccc(-c2nc(-c3ccncc3)no2)cc1[N+](=O)[O-]	nt	-4%	-1%	nt	nt	nt	nt	nt	nt	nt
SMILES	RE007 growth inh	Sm TGR inh	TbPYK inhibitor	LmPK inhibitor	Giardia FBPA inh-1	Giardia growth	Mammalian tox	Giardia FBPA inh-2	Rabbit FBPA inh	GAPDH coupling	others
CC(C)N(CC#CC(O)(c1ccccc1)c1ccccc1)CCO	-8%	-31%	-9%	0%	5%	nt	nt	nt	nt	nt
C(=C\c1ccccc1)/CN1CCN(Cc2ccc3c(c2)OCO3)CC1	-8%	2%	0%	-3%	7.9µM*	-20%	7%	9%	0%	17%
COc1ccc(CCC(=O)NCCc2nc3ccccc3[nH]2)cc1	3%	60%	1%	7%	-1%	nt	nt	nt	nt	nt
NS(=O)(=O)c1cccc(NC(=S)NC(=O)c2cccc([N+](=O)[O-])c2)c1	10%	16µM*	0%	0%	18µM*	3%[10.4 µM]	2%	1%	3%	5%
O=c1c(=O)n(O)c2ccccc2n1O	-5%	0%	-11%	0%	18µM*	?	-7%	-18%	-16%	-8%
Cc1[nH]c2ccc(-c3n[nH]c(=S)n3C)cc2c1C	-7%	-4%	?	-11%	3%	nt	nt	nt	nt	nt
c1ccc2cc(OCCCn3ccnc3)ccc2c1	-1%	10%	7%	-2%	22µM*	106%	0%	0%	3%	13%
O=C(NCc1ccccc1)c1ccc(NC(=O)c2ccco2)cc1	7%	-10%	-7%	-8%	nt	nt	nt	nt	nt	nt

From PubChem
